The record followed here is PubChem BioAssay (NCI).

About 79,000 compounds went through this panel and 15% of them were active in at least one assay; those are over-represented in the sample as a whole. Unmarked numbers belong to inactive results. Cut-off read from the data, not from the text of the source: active = growth inhibition above about 70%; inactive = the rest.

The nature of the test: NCI Yeast Anticancer Drug Screen. Data for the mlh1 rad18 strain (AID 175). Conditions: S. cerevisiae mlh1 rad18 strain growth inhibition; at 50.0 µM; hits give high values. The gist of the method:
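Cells of a genetically altered yeast strain, deficient in DNA damage repair, were treated with compound. Their growth was then compared with that of vehicle-treated cultures to give inhibition.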
As to `COc1cc(C(=O)NN(C)C)cc(OC)c1OC`, the growth inhibition is -18.5%.

Regarding `N#CCCOC(=O)Nc1ccccc1`, the growth inhibition was 0.6%.

Consider `CC1OC(n2ccc3ccc([N+](=O)[O-])cc32)C(O)C(O)C1O` (configuration not stated), for which the growth inhibition was -21.4%.

With `COC(=O)NCc1nc2cc3c[nH][nH]c3cc2n1`, the growth inhibition is 11.2%.

As for `C[S+]1Cc2nc3ccccc3n2C1c1c(F)cccc1F` (configuration not stated), the growth inhibition is 2.35%.

As for `C=CC1C(C(=O)Nc2ccccc2)CN1C` (configuration not stated), the growth inhibition was -3.4%.

Regarding `COc1ccc(CN2CCCN(Cc3ccc(OC)cc3OC)C2c2cc(OC)ccc2OC)c(OC)c1`, the growth inhibition is -0.4%.

Regarding `CCCCCCCCOC(=O)Nc1cccc2ccccc12`, the growth inhibition was -9.2%.

For the compound `Nc1nc(O)c(N)c(=O)[nH]1`, the growth inhibition is -20.9%.

As for `c1ccn2cncc2c1`, the growth inhibition was 15.1%.

With `Cc1cc(N(CCC#N)CCC#N)ccc1C=Nc1ccc(C(=O)NN2C(=O)/C(=C/c3ccc(N(CCC#N)CCC#N)cc3)N=C2c2cc([N+](=O)[O-])ccc2Cl)cc1`, the growth inhibition is 7.8%.

In the case of `CC1(C)N=C(C(N)=O)c2[nH]cnc2N1`, the growth inhibition is -51.2%.

Consider `COc1cc(OC)c(OC)cc1/C=N/N=C(\N)NO`, for which the growth inhibition was -10.4%.

For the compound `CC1=CC(C(O)C(C)C)C(C)(Cc2ccc(C)cn2)NC1c1ccccc1` (configuration not stated), the growth inhibition is 0.5%.

As for `CCN(CC)Cc1cc(OC)c(OC)c(OC)c1`, the growth inhibition was -18.1%.

Regarding `Cc1cc(=O)[nH]c(Nc2nc3ccccc3[nH]2)n1`, the growth inhibition was 5.9%.

For `Oc1ccc(-c2csc(NNC3=NC/C(=C/c4ccc5c(c4)OCO5)S3)n2)cc1O`, the growth inhibition was 40.8%.
